Our source for the outcome, Potency and viability change values is PubChem BioAssay (NCATS).

SMILES strings stand for the structures. “And” between values parts separate entries of the source, which are not always exact repeats. Equal entries are not always repeated. Inconclusive results are not listed. The source made the active and inactive calls. Unless noted, calls come from the whole dose curve; as a rule, active = well fitted curve in the direction sought with a large enough effect; inconclusive = small, poorly fitted or top-dose-only effect, or another doubt; inactive = no such curve, though single readings can be large; an effect the other way counts as inactive or inconclusive.

The target of test [1] is Methanococcus maripaludis chaperonin (MmCpn) (UniProt Q6LX38). The test is described as follows: High-Throughput Screening for Modulators of Cytosolic Chaperonin Activity: MmCpn Primary Screen (AID 488978).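 Note: 50 nM MmCpn enzyme hydrolysing 30 µM ATP at 37 °C; 0% is about no effect.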 A digest of the protocol:
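MmCpn (50 nM final) was preincubated with compound 5 min at RT, then 30 uM ATP (final) was added and the reaction ran 10 min at 37C. ADP produced was detected by Transcreener HTRF (ex 320 nm; em 590/665 nm).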

In test [2] the target is D(1A) dopamine receptor (Homo sapiens) (UniProt P21728). The test is described as follows: HTS Assay for Allosteric Agonists of the Human D1 Dopamine Receptor: Primary Screen for Agonists (AID 488981). Note: 0% is about no effect. A digest of the protocol:
(§1)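 Calcium flux in an inducible, force-coupled HEK293 Trex D1 line (overnight at 30 C): agonist mode is the 180 s kinetic read after compound; potentiator mode is the following 180 s read after dopamine at EC20.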

Test [3] shares this target. The test is described as follows: HTS Assay for Allosteric Agonists of the Human D1 Dopamine Receptor: Primary Screen for Potentiators (AID 488982). Note: 0% is about no effect. A digest of the protocol:
as §1

The target is the same in test [4]. The experiment in a line: HTS Assay for Allosteric Agonists of the Human D1 Dopamine Receptor: Primary Screen for Antagonists (AID 488983).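 Note: calcium flux response to an EC80 dopamine challenge measured with no-wash dye; nearly all actives have a fitted effect of over 65% in size.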 Note: potency is the fitted concentration of half-maximal effect. A digest of the protocol:
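Calcium-flux read-out in inducible HEK293 T-REx cells expressing D1, dye-loaded 30–90 min at room temperature. Kinetic reads: 180 s after compound (agonist phase), then 180 s after an EC80 dopamine challenge.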

Test [5] can be described thus: Validation screen for small molecules that induce genotoxicity in human embryonic kidney (HEK293T) cells expressing luciferase-tagged ELG1 (AID 493106). Note: 0% is about no effect. A digest of the protocol:
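ELG1-luciferase reporter readout (ONE-Glo, 30 min, room temperature) after 16 hr compound treatment at 37 °C of HEK293T cells at 2,000 per well. Rising luminescence flags genotoxic stress.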

The target in test [6] is ATPase family AAA domain-containing protein 5 (Homo sapiens) (UniProt Q96QE3). The experiment in a line: Validation screen for small molecules that inhibit ELG1-dependent DNA repair in human embryonic kidney (HEK293T) cells expressing luciferase-tagged ELG1 (AID 493107). Note: nearly all actives have a fitted effect of over 70% in size. Note: potency is the fitted concentration of half-maximal effect. A digest of the protocol: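 Luciferase read-out, ONE-Glo, 30 min at room temperature, follows 16 h co-exposure at 37 C of compound and the DNA-damaging agent 5-fluorouridine. Cells: HEK293T with ELG1-luciferase fusion, 2,000 per well, DMSO as vehicle.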

The nature of test [7]: Nrf2 qHTS screen for inhibitors: Validation (AID 493153; active = well fitted inhibition curve with a large enough effect in the main read-out, with a control signal flat, not every such curve was filed as active; note: potency is the fitted concentration of half-maximal effect). The following applies: Potency: luciferase luminescence; viability change: measured here: cytotoxicity max response. The method, boiled down:
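Concentration-response on A549 ARE_Fluc reporter cells exposed 18-24 h at 37 C, 5% CO2. Cytotoxicity read first by CellTiter-Fluor fluorescence (Ex 405/Em 525), then Nrf2 inhibition by BugLite luminescence after 15 min.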
In general terms: Quantitative high-throughput screening tests each substance at several concentrations.

A short description of test [8]: qHTS for Inhibitors of Cell Surface uPA Generation: Validation Assay (AID 493164).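 Note: RAW 264.7 macrophage cells exposed to compound for 18 h; 0% is about no effect.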 A digest of the protocol:
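ATP-Lite luminescence read-out: ATP remains high when uPA activity-dependent LF translocation into the cytoplasm is blocked. RAW 264.7 cells, 18 h compound exposure at 37 C; 7-point titration, 2.45 nM to 38.3 uM final.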

Test [9] has as its target Peptidyl-prolyl cis-trans isomerase NIMA-interacting 1 (Homo sapiens) (UniProt Q13526). The experiment in a line: qHTS Validation Assay to Find Inhibitors of Pin1 (AID 504536; active = well fitted inhibition curve with a large enough effect in the polarisation, with a control signal flat, not every such curve was filed as active; the % refers to the polarisation; note: potency is the fitted concentration of half-maximal effect). A digest of the protocol: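 Fluorescence polarization competition: compounds (titration) displace HiFluor-488-labeled Pin1-1b peptide from Pin1 (0.3 uM final) in pH 7.5 HEPES buffer with DTT, 10 min at room temperature; %Activity normalized to no-enzyme wells, curves fitted.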

The target in test [10] is Phosphoglycerate kinase, glycosomal (Trypanosoma brucei brucei) (UniProt P07378). The experiment in a line: qHTS Validation Assay to Find Inhibitors of Phosphoglycerate Kinase (AID 504547).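 Note: control wells lack PGK and mark full inhibition.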 The method, boiled down:
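Luminescence end-point (Kinase-Glo Plus, 10 min) after a 60 min room-temperature coupled reaction. GAPDH at 100nM final supplies 1,3-BPG to PGK. Buffer: 100mM TEA pH 7.6, 5mM MgCl2, 0.01% Tween-20. Wells lacking PGK served as controls.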

The target in test [11] is phosphoglycerate mutase (Leishmania major) (UniProt Q4Q090). The test is described as follows: qHTS Validation Assay to Find Inhibitors of Phosphoglycerate Mutase (AID 504548).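 Note: end-point luminescence from Kinase-GloPlus after the PGAM reaction; series mostly up to about 58 µM; % is set by controls: 0 for no effect and ±100 for the full control effect.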 The following applies: Potency: inhibition qHTS. The method, boiled down: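 Inhibition of L. major PGAM was assessed by Kinase-GloPlus luminescence following a 45-minute room-temperature reaction with enzyme at 1.25nM final.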

In test [12] the target is Ubiquitin carboxyl-terminal hydrolase 1 (Homo sapiens) (UniProt O94782). The experiment in a line: Inhibitors of USP1/UAF1: Pilot qHTS (AID 504865). Note: nearly all actives have a fitted effect of over 35% in size. Note: potency is the fitted concentration of half-maximal effect. The method, boiled down: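 USP1/UAF1 complex (1nM) preincubated with compound 15 min at room temperature, then Ub-Rho substrate (150nM final) added. Fluorescence read kinetically at 480/540 nm, 6 reads every 60 seconds. Buffer: 50mM HEPES pH 7.8, 0.5mM EDTA, 0.1 mg/ml BSA, 1mM TCEP, 0.01% Tween-20.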

A short description of test [13]: qHTS for Inhibitors of ATXN expression: Validation of Cytotoxic Assay (AID 588349). Note: potency is the fitted concentration of half-maximal effect. A digest of the protocol: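 Cytotoxicity counter-screen: ATP-based luminescent viability (CellTiter Glo) after 72 hr exposure of HEK293 cells to a compound titration at 37 degrees C.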
For test [14], the target named is ATP-dependent 6-phosphofructokinase (Trypanosoma brucei brucei) (UniProt O15648). The experiment in a line: qHTS Assay to Find Inhibitors of T. brucei phosphofructokinase: hit validation (AID 492961).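 Note: luminescence reports ADP formed as PFK phosphorylates fructose-6-phosphate with ATP; series mostly up to about 51 µM; % is set by controls: 0 for no effect and ±100 for the full control effect.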 The method, boiled down:
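ADP-Glo luminescence read-out of ADP formed by 1.25 nM PFK from 0.1 mM ATP and 0.5 mM F6P (TEA pH 8.0, 45 min, RT). Compounds titrated; activity normalized to no-enzyme and full-enzyme controls.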

Sequence of Peptidyl-prolyl cis-trans isomerase NIMA-interacting 1 (Homo sapiens) (Q13526 whole entry, looked up): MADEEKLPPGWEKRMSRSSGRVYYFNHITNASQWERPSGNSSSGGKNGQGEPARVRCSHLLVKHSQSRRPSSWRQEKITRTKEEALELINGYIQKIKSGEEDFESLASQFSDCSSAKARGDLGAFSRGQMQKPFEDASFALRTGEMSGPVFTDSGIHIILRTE
Sequence of ATPase family AAA domain-containing protein 5 (Homo sapiens) (Q96QE3 whole entry, looked up, the tested form may be a part): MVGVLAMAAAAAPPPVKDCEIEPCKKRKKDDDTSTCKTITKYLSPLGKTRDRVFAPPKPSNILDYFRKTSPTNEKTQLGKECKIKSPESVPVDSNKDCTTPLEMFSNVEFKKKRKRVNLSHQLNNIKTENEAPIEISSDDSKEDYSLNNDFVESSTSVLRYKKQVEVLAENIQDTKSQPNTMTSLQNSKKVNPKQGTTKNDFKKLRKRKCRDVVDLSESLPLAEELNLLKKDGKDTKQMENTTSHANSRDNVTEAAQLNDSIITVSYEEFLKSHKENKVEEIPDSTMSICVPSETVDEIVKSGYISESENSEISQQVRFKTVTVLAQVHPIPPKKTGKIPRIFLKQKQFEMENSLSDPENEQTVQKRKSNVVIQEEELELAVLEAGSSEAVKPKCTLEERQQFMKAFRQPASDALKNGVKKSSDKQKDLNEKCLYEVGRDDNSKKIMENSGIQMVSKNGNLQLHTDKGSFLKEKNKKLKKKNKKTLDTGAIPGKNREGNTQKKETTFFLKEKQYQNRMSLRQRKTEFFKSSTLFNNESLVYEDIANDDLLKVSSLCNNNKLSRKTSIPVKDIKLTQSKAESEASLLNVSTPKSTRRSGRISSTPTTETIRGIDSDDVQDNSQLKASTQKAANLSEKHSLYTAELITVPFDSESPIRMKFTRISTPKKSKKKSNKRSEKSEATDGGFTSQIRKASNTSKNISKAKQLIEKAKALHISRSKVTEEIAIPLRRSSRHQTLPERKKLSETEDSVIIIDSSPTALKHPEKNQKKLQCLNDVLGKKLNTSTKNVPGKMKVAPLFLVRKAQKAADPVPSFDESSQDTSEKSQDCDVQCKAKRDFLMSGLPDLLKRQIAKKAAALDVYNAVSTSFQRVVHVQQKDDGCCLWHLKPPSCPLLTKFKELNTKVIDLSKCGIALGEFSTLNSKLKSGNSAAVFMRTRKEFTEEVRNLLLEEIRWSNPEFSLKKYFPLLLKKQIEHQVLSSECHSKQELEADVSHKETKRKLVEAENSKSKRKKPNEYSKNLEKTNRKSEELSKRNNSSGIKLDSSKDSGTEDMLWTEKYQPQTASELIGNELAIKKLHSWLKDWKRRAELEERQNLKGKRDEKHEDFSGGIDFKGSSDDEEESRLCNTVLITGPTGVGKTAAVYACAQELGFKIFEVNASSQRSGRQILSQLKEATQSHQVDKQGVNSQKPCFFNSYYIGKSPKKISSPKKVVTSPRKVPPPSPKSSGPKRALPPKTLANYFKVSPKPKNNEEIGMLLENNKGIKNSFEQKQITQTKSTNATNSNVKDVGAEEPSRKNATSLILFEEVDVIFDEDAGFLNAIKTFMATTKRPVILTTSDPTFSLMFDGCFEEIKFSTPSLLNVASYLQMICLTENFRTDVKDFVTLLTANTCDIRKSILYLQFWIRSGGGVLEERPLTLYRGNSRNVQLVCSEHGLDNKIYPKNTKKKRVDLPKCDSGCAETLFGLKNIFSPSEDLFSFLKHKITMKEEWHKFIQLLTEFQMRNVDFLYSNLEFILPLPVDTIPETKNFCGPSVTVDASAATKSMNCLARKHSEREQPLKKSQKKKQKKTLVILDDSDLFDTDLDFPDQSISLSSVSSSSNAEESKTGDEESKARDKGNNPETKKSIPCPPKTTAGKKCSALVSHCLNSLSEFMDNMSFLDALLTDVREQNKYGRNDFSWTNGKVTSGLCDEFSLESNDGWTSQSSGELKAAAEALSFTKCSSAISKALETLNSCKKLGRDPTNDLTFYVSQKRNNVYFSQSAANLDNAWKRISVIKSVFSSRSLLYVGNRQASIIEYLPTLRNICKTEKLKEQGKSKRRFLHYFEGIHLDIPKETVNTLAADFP
Sequence of Methanococcus maripaludis chaperonin (MmCpn) (Q6LX38 1-543): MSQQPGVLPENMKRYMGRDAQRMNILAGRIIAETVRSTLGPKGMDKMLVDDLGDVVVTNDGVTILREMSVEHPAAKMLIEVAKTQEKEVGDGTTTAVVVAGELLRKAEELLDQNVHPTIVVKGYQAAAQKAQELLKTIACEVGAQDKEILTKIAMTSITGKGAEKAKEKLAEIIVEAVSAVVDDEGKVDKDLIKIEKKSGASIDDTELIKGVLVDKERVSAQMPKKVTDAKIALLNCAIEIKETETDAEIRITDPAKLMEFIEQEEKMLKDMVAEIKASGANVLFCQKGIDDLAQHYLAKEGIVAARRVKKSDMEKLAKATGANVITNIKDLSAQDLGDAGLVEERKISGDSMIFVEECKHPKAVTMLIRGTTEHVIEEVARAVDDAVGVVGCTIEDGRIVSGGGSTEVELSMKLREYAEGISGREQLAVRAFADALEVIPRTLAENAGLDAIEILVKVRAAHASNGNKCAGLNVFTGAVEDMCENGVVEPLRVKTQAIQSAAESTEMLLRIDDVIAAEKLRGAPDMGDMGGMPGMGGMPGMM
Sequence of D(1A) dopamine receptor (Homo sapiens) (P21728 whole entry, looked up): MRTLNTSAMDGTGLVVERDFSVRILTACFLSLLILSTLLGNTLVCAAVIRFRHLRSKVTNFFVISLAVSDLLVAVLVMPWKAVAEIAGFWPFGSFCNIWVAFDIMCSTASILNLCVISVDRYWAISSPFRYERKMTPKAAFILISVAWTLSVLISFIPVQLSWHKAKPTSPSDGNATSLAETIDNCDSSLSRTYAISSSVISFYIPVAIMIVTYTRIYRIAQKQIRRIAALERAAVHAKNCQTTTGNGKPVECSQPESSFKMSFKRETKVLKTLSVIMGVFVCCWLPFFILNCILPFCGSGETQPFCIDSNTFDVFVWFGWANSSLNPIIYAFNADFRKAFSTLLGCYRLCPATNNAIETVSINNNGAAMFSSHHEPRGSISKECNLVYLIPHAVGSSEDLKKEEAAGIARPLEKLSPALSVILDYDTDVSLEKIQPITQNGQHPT
Sequence of phosphoglycerate mutase (Leishmania major) (Q4Q090 1-553): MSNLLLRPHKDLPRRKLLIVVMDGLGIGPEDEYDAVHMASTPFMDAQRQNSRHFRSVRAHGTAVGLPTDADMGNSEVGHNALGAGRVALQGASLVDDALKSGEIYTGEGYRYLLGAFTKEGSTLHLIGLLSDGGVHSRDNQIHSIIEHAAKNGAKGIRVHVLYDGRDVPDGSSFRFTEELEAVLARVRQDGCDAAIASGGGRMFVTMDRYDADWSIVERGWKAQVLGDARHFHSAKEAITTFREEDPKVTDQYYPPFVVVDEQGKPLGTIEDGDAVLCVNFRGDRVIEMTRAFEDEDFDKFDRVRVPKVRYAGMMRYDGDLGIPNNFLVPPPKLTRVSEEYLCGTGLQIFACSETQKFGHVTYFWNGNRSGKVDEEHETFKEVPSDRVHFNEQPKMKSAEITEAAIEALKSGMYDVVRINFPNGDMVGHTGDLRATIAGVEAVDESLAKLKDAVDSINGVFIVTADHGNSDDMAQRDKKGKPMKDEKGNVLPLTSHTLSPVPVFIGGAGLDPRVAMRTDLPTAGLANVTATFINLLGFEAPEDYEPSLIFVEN
Sequence of Ubiquitin carboxyl-terminal hydrolase 1 (Homo sapiens) (O94782 whole entry, looked up): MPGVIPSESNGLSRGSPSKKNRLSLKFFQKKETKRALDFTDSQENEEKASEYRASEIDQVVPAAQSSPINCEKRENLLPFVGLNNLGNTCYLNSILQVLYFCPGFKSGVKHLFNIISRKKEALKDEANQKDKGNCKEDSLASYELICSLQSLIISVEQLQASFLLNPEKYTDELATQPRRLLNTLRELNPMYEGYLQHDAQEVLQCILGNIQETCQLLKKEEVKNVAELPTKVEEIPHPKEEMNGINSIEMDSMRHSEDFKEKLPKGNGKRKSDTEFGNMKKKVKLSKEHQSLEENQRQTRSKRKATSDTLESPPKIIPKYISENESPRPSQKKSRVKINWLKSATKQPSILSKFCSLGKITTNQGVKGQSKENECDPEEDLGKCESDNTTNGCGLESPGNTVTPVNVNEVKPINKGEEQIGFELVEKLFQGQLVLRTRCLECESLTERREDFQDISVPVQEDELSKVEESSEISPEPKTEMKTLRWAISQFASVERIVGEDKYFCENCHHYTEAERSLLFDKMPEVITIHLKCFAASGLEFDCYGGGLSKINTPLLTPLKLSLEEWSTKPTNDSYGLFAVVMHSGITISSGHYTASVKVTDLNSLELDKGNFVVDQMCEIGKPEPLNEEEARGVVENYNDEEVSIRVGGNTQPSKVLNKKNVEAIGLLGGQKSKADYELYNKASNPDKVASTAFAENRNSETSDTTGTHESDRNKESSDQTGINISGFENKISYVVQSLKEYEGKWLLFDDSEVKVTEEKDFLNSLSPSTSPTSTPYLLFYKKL
Sequence of Phosphoglycerate kinase, glycosomal (Trypanosoma brucei brucei) (P07378 whole entry, looked up): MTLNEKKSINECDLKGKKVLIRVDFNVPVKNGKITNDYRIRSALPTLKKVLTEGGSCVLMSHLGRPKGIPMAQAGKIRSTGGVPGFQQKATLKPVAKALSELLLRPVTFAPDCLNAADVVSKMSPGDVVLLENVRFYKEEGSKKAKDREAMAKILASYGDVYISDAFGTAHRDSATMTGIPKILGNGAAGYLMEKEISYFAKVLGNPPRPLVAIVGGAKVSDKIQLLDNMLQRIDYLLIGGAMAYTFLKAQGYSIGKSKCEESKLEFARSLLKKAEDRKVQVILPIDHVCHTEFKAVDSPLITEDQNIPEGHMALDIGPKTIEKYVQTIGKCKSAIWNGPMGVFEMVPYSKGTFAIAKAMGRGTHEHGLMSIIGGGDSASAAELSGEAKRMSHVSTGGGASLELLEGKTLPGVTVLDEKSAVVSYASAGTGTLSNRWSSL

Turning to `Nc1nc(Cl)nc2c1ncn2[C@@H]1O[C@H](CO)[C@@H](O)[C@H]1O`, the call in test [1] and in test [8] was inactive. The Potency entry in [2], in test [3], in test [4], in test [5], in test [6] and in [7] was “inactive” in each case. Further, the Potency entry in test [9], in test [10], in test [11], in test [12] and in test [13] was “inactive” throughout. Moreover, in test [7], the viability change was -2.02%.

As for `NC(=S)NCCC[C@H](N)C(=O)O`, the call in [1] and in [8] was inactive. In addition, the Potency result in test [2], in test [3], in test [4], in test [5], in test [6] and in test [7] was “inactive” throughout. Also, the Potency entry in [9], in test [10], in test [11], in test [12] and in [13] was “inactive” throughout. In addition, the viability change in test [7] was determined as 2.08%.

On to `Cc1cc2c(cc1Cl)N(C(=O)Nc1ccc(Oc3cccnc3C)nc1)CC2`, for which the outcome in [1] was inactive. Also, the Potency entry in test [2], in test [3], in test [5], in [9], in test [10] and in test [11] was “inactive” in each case. Further, the Potency in [4] was 14.1 µM (active); in [7] it was 7.31 µM (active); in [12] it was 44.7 µM (active). In addition, the viability change in test [7] is -19.7%.

Regarding `O=C(c1ccc(Cl)cc1)N1CCN(c2ccc([N+](=O)[O-])c3ncccc23)CC1`, the call in test [1] and in [8] was inactive. For the same molecule, the Potency entry in test [2], in test [3], in test [4], in test [5], in [9] and in test [10] was “inactive” in each case. The Potency entry in test [11], in test [12] and in test [13] was “inactive” throughout. In test [6], the Potency was 20.6 µM (active).

On to `N=c1ccn2c(n1)O[C@H]1[C@H](O)[C@@H](CO)O[C@H]12`, for which the call in test [1] and in test [14] was inactive. The Potency entry in test [2], in [3], in test [5], in test [6], in test [9] and in test [10] was “inactive” in each case. Moreover, the Potency entry in [12] and in test [13] was “inactive” each time.

As to `CCC1C(=O)OCC1Cc1cncn1C` (stereo not drawn), the molecule was classed as inactive in [1], in test [14] and in [8]. Moreover, the Potency entry in [2], in test [3], in test [5], in test [6], in test [7] and in test [10] was “inactive” in each case. Also, the Potency entry in test [11] is “inactive”. Further, the viability change in test [7] is 6.63% and 6.13%.

With `CCCC1(C)C(C#N)(C#N)C1(C#N)C#N`, the call in [1] was inactive. The Potency entry in test [2], in test [3], in [4], in test [9] and in [10] was “inactive” each time. Also, the results for the Potency in test [6] and in [12] were 16.4 µM (active) and 10 µM (active), respectively.

For the molecule `O=C(CCCCCN1CCN(c2ccccc2-c2ccccc2)CC1)NC1CCCc2ccccc21` (stereo not drawn), the call in [1] and in test [8] was inactive. Also, the Potency entry in test [2], in test [3], in [5], in test [10], in test [11] and in [12] was “inactive” in each case. Moreover, the Potency in test [4] was 7.08 µM (active); in [13], 15.8 µM (active).

With `CNC(=O)[C@H]1O[C@@H](n2cnc3c(NCc4ccc(N)cc4)ncnc32)[C@H](O)[C@@H]1O`, the call in [1] and in [8] was inactive. For the same molecule, the Potency result in test [2], in [3], in test [4], in [6], in test [7] and in [9] was “inactive” in each case. In addition, the Potency result in [10], in test [11], in [12] and in [13] was “inactive” each time. For the same molecule, the viability change in test [7] is -2.65%.

On to `CC(C)NC[C@@H](O)c1ccc(O)c(O)c1`, for which the call in [1] was inactive. For the same molecule, the Potency entry in test [2], in test [3], in [5], in test [6], in test [7] and in [10] was “inactive” each time. Also, the Potency result in test [11] and in test [12] was “inactive” in each case. In addition, in [7], the viability change is 0.444%.

As to `C[N+]1(C)CCC(OC(=O)C(c2ccccc2)c2ccccc2)CC1`, the molecule was called inactive in test [1] and in test [8]. The Potency entry in test [2], in test [5], in test [7], in [10], in test [11] and in [12] was “inactive” throughout. The Potency result in test [13] is “inactive”. The viability change in test [7] is 1.14%.

Consider `NC(=O)C1=CN(C2OC(COP(=O)(O)OP(=O)(O)OC[C@H]3O[C@@H](n4cnc5c(N)ncnc54)[C@H](OP(=O)(O)O)[C@@H]3O)C(O)C2O)C=CC1` (stereo partly drawn), for which the molecule was called inactive in test [1] and in test [8]. The Potency result in [3], in test [4], in test [5], in test [7], in [10] and in test [11] was “inactive” each time. The Potency result in test [12] and in test [13] was “inactive” throughout. Also, in test [7], the viability change amounted to 5.72%. Also, in [9], the Potency is 5.36 µM (active).

`Nc1nc(SCc2ccc([N+](=O)[O-])cc2)c2ncn([C@@H]3O[C@H](CO)[C@@H](O)[C@H]3O)c2n1`: in [1], the outcome was inactive. For the same molecule, the Potency entry in test [3], in test [5], in [7], in test [10], in test [11] and in test [12] was “inactive” each time. Moreover, the Potency entry in test [13] is “inactive”. For the same molecule, the Potency in test [6] was 0.146 µM (active). Further, the viability change in test [7] is 12.2%.

For `O=C(c1ccc(OCCCc2cnc[nH]2)cc1)C1CC1`, the result in test [1] was inactive. Moreover, the Potency result in [3], in [4], in test [7], in test [9], in [10] and in [11] was “inactive” each time. Also, the Potency result in [12] and in test [13] was “inactive” in each case. The viability change in test [7] was -3.26%.

As for `Cc1nc2sccn2c(=O)c1CCN1CCC(=C(c2ccccc2)c2ccc(F)cc2)CC1`, the molecule was classed as inactive in [1]. For the same molecule, the Potency entry in test [3], in [5], in [6], in test [7], in test [9] and in test [10] was “inactive” throughout. Besides, the Potency entry in test [11] was “inactive”. In [7], the viability change is 0.941%.

In the case of `OC[C@H]1O[C@@H](n2cnc3c(NC4CCCC4)ncnc32)[C@H](O)[C@@H]1O`, the outcome in test [1] and in [8] was inactive. The Potency result in test [2], in test [3], in test [6], in test [9], in test [10] and in [12] was “inactive” each time. Moreover, the Potency result in test [13] is “inactive”.

`O=C1NC(=O)/C(=C/c2ccc3nccnc3c2)S1`: in test [1], the molecule was classed as inactive. Moreover, the Potency result in test [2], in [3], in test [9], in [10], in test [11] and in test [13] was “inactive” throughout.

Consider `CCOC(=O)N1CCN(/[N+]([O-])=N/Oc2ccc([N+](=O)[O-])cc2[N+](=O)[O-])CC1`, for which the result in test [1] and in test [8] was inactive. Also, the Potency entry in [2], in test [3], in test [5], in [9], in test [10] and in test [11] was “inactive” each time.
